PubChem BioAssay (Tox21)
Records with an inconclusive call do not appear. Where a call stands in place of a potency, no number is given. A number with no mark means an inactive call. Activity calls are given as the source filed them. Calls come from the whole dose curve; as a rule, active = well fitted cell-killing curve with a large enough effect in the repeat runs; inconclusive = weak or mixed curves; inactive = no such curve, though single readings can be large or run the other way.

test: qHTS assay to identify small molecule antagonists of the peroxisome proliferator-activated receptor delta (PPARd) signaling pathway - cell viability counter screen (AID 743213); conditions: PPARd-bla HEK293H viability, CellTiter-Glo luminescence, 17 h; series mostly up to 62 µM; note: nearly all actives have a fitted effect of over 50% in size
Description: U.S. Tox21 Program National Center for Advancing Translational Sciences [NCATS] NIH Chemical Genomics Center [NCGC] U.S. Environmental Protection Agency [EPA] National Institutes of Environmental Health Sciences [NIEHS] National Toxicology Program [NTP] U.S. Food and Drug Administration [FDA] Tox21 Assay Overview: The peroxisome proliferator-activated receptors (PPARs) are lipid-activated transcription factors of the nuclear receptor superfamily with three distinct subtypes namely PPAR alpha, PPAR delta (PPARd) and PPAR gamma. All these subtypes heterodimerizes with Retinoid X receptor (RXR) and have different physiological functions. […] To identify the compounds that inhibit PPAR-delta signaling, GeneBLAzer PPAR delta UAS-bla HEK293H cell line (Invitrogen, Carlsbad, CA, USA) containing a beta-lactamase reporter gene under the control of an Upstream Activator Sequence (UAS) was used to screen the Tox21 compound library. The cytotoxicity of the Tox21 compound library against the PPARd-bla cell line was tested in parallel by measuring the cell viability using CellTiter-Glo assay (Promega, Madison, WI) in the same wells.
Tox21 Assay Protocol Summary: PPARd-bla cells were dispensed at 3000 cells/5uL/well in 1536-well black wall/clear bottom plates using a Multidrop Combi (Thermo Fisher Scientific, Waltham, MA) dispenser. After the assay plates were incubated at 37 C and 5% CO2 for 5 h, 23 nL of compounds dissolved in DMSO, positive controls or DMSO only was transferred to the assay plate by a Pintool station (Kalypsys, San Diego, CA), followed by addition of 1ul L165041 (300 nM, final concentration in the wells). The assay plates were incubated at 37 C for 17 h, and then 1 uL of LiveBLAzerTM B/G FRET substrate was added using a Bioraptr Flying Reagent Dispenser (FRD) workstation (Beckman Coulter, Indianapolis, IN, USA). The assay plates were incubated at room temperature for 2 h and fluorescence intensity was measured by an Envision plate reader (PerkinElmer, Shelton, CT). For cell viability readout that measures cytotoxicity, 3 ul/well of CellTiter-Glo reagent was added into the assay plates using a Bioraptr FRD. After 30 min incubation at room temperature, the luminescence intensity in the plates was measured using a ViewLux plate reader (PerkinElmer).

Compound | Potency | viability change, negative = cytotoxic
CC(C)NCC(O)c1ccc([N+](=O)[O-])cc1 (stereo not given) | inactive | 
CCC(C)(C#N)N=NC(C)(C#N)CC (stereo not given) | inactive | 
O=C/C=C/c1ccco1 | inactive | 
ClCCN1CCCC1 | inactive | 
COP(=O)(O)OC | inactive | 
NC(=O)OCCCc1ccccc1 | inactive | 
CS(=O)(=O)c1ccc(C(=O)C2C(=O)CCCC2=O)c(Cl)c1COCC(F)(F)F | inactive | 
C=CCN1CC[C@]23CCCC[C@H]2[C@H]1Cc1ccc(O)cc13 | inactive | 
NNCc1ccccc1 | inactive | 
O=[N+]([O-])CCO | inactive | 
CCCCOC(C)=O | inactive | 
CCN1CCCC1CNC(=O)C(O)(c1ccccc1)c1ccccc1 (stereo not given) | inactive | 
C[C@H](N)C(=O)c1ccccc1 | inactive | 
O=c1[nH]c2ccccc2o1 | inactive | 
CN(C)C(=O)Oc1cc(OC(=O)N(C)C)cc(C(O)CNC(C)(C)C)c1 (stereo not given) | inactive | 
O=C(O)C(Cl)Br (stereo not given) | inactive | 
ClCCCCCCCl | inactive | 
CCOP(=O)(CN(CCO)CCO)OCC | inactive | 
c1ccc2c(c1)CCNC2 | inactive | 
CN(C)C1CCCCC1 | inactive | 

Compound | Potency | viability change, negative = cytotoxic
CCCCCCCCSC(=O)Oc1cc(Cl)nnc1-c1ccccc1 | inactive | 
CCN(CCO)CCn1c(Cc2ccccc2)nc2c1c(=O)n(C)c(=O)n2C | inactive | 
Cc1cccc2sc3nncn3c12 | inactive | 
O=C(O)C(F)(F)C(F)(F)C(F)(F)C(F)(F)C(F)(F)C(F)(F)F | inactive | 
O=[N+]([O-])c1cccc(CCl)c1 | inactive | 
CC(C)[N+](C)(CCC(C(N)=O)(c1ccccc1)c1ccccc1)C(C)C | inactive | 
CCOc1cc(OP(=S)(OC)OC)nc(CC)n1 | inactive | 
NC(=O)CS(=O)C(c1ccccc1)c1ccccc1 (stereo not given) | inactive | 
CCC(C)C(C)(COC(N)=O)COC(N)=O (stereo not given) | inactive | 
CC(=O)CN(CC(C)=O)N=O | inactive | 
Oc1ccc2c3c1O[C@H]1[C@@H](O)C=C[C@H]4[C@@H](C2)NCC[C@@]341 | inactive | 
COc1ccc(C=O)cc1O | inactive | 
Clc1cc2c(cc1Cl)Oc1cc(Cl)c(Cl)cc1O2 |  | -3.41% [at 0.278 µM]
COc1cccc(C=O)c1 | inactive | 
CC[C@H](N)c1ccccc1 | inactive | 
c1cncc([C@@H]2CCCCN2)c1 | inactive | 
CCC(=O)c1ccc(Cl)cc1 | inactive | 
CCC1(c2ccccc2)CCC(=O)NC1=O (stereo not given) | inactive | 
COc1cc(CC(C)N)cc(OC)c1OC (stereo not given) | inactive | 
O=C(Cl)OCc1ccccc1 | inactive | 
